Source: the supplement of paper PMC9446081
The campaign covered roughly 39,000 compounds. About 220 (0.56%) showed activity. Shown is part of a subset that was picked to be rich in actives. Values without a mark were called inactive.

Each compound was assayed on Escherichia coli K-12 BW25113 (assay: relative growth (OD600 normalised to plate interquartile mean) (fraction); higher = less growth inhibition, active = 0.2 or less). Settings: 50 µM; LB; incubation time: overnight (16-24 h).
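Also: Wild-type cells incubated without shaking, value is the mean of two biological replicates.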

SMILES	relative growth
CCNC(=O)[C@H]1O[C@@H](n2cnc3c(N)ncnc32)[C@H](O)[C@@H]1O	0.996
C[C@@]12C(=O)OC(=O)[C@]1(C)[C@H]1CC[C@@H]2O1	0.933
CCCCCCCCCCCCCC(=O)O[C@@H]1[C@@H](C)[C@@]2(O)[C@@H](C=C(CO)C[C@]3(O)C(=O)C(C)=C[C@@H]23)[C@@H]2C(C)(C)[C@]12OC(C)=O	1.02
CC1(C)C(=O)C=CC2(C)C1=C(O)C(=O)C1(C)C2CCC2(C)C(c3ccoc3)CC3OC321 (stereo unspecified)	1.07
CN[C@@H]1[C@@H](O)[C@@H](O[C@@H]2[C@H](O)[C@@H](O[C@H]3O[C@H]([C@@H](C)O)[C@@H](O)[C@H](O)[C@H]3N)[C@H](N)C[C@@H]2N)OC[C@]1(C)O	0.484
O=C1[O][SbH]23[O]C(=O)[C@H]([O]2)[C@H]2[O][SbH]4([O]C(=O)[C@H]([O]4)[C@H]1[O]3)[O]C2=O	0.313
CN(C)C(=O)[C@]1(Cc2ccccc2CN=[N+]=[N-])N=C(c2ccc(OCCCO)cc2)O[C@@H]1c1ccccc1N=[N+]=[N-]	1.02
O=C(Cc1ccccc1)c1ccccc1	0.986
N#Cc1cccnc1	1.01
Cc1c(N)nc([C@H](CC(N)=O)NC[C@@H](N)C(N)=O)nc1C(=O)N[C@H](C(=O)N[C@@H](C)[C@H](O)[C@@H](C)C(=O)N[C@@H](C(=O)NCCc1nc(-c2nc(C(=O)NCCC[S+](C)C)cs2)cs1)[C@@H](C)O)[C@@H](O[C@H]1O[C@H](CO)[C@H](O)[C@@H](O)[C@H]1O[C@H]1O[C@H](CO)[C@@H](O)[C@H](OC(N)=O)[C@@H]1O)c1c[nH]cn1	0.0355 (active)
C[CH2][Hg][S]c1ccccc1C(=O)[O-].[Na+]	0.0484 (active)
CC(=O)OC1CC2(C)C(c3ccoc3)CC3OC32C2(C)C(=O)C(O)=C3C(C)(C)C(=O)C=CC3(C)C12 (stereo unspecified)	1.06
CC(C)C12OC1C1OC13C1(C)CCC4=C(COC4=O)C1CC1OC13C2O (stereo unspecified)	0.947
CCOC(=O)c1c(CN2CCN(c3ccccc3)CC2)n(Cc2ccccc2)c2cc(Br)c(O)cc12	1.03
CN[C@H]1C[C@@H](N)[C@H](O)[C@@H](O[C@@H]2O[C@H](CO)[C@H](O)[C@@H]3O[C@@]4(O[C@H]23)O[C@H]([C@@H](N)CO)[C@H](O)[C@H](O)[C@H]4O)[C@@H]1O	0.0323 (active)
O=[N+]([O-])C(Br)(CO)CO	0.0475 (active)
